# PubChem BioAssay (NCATS)
# Records with an inconclusive call do not appear. Where a call stands in place of a potency, no number is given. Values without a mark were called inactive. The source made the active and inactive calls. Unless noted, calls follow the shape of the dose curve; as a rule, active = well fitted curve in the direction sought with a large enough effect; inconclusive = small, poorly fitted or top-dose-only effect, or another doubt; inactive = no such curve, though single readings can be large; an effect the other way counts as inactive or inconclusive.
# Key:
# [1] = molecular target: Aldehyde dehydrogenase, mitochondrial (Homo sapiens) (UniProt P05091); assay: qHTS for Inhibitors of the Aldehyde Dehydrogenase Family (ALDH2) Confirmatory screens (AID 2061303; active = well fitted inhibition curve with a large enough effect; title and protocol of this record describe different tests; also: nearly all actives have a fitted effect of over 45% in size; also: potency is read from the fitted curve at half-maximal effect); conditions: ALDH inhibition qHTS; series mostly up to 45.4 µM
# [2] = qHTS for Inhibitors of the Aldehyde Dehydrogenase Family (ALDH1A2, ALDH1A3, ALDH2, ALDH3A1) (AID 2061307); conditions: ALDH inhibition qHTS; series mostly up to 50.3 µM; also: nearly all actives have a fitted effect of over 50% in size; as to potency: test system not described further here; potency is read from the fitted curve at half-maximal effect
# [3] = molecular target: Aldehyde dehydrogenase, mitochondrial (Homo sapiens) (UniProt P05091); assay: qHTS for Inhibitors of the Aldehyde Dehydrogenase Family (ALDH2) Primary screen (AID 2061308); conditions: ALDH2 enzyme inhibition qHTS, 1536-well; series mostly up to 56 µM; also: nearly all actives have a fitted effect of over 55% in size; also: potency is read from the fitted curve at half-maximal effect
# [4] = molecular target: Retinaldehyde dehydrogenase 3 (Homo sapiens) (UniProt P47895); assay: qHTS for Inhibitors of the Aldehyde Dehydrogenase Family (ALDH1A3) Confirmatory screens (AID 2061311); conditions: ALDH inhibition qHTS; series mostly up to 46 µM; also: nearly all actives have a fitted effect of over 60% in size; also: potency is read from the fitted curve at half-maximal effect
# [5] = molecular target: Retinal dehydrogenase 2 (Homo sapiens) (UniProt O94788); assay: qHTS for Inhibitors of the Aldehyde Dehydrogenase Family (ALDH1A2) Confirmation screens (AID 2061314); conditions: ALDH1A2 enzyme inhibition qHTS confirmation; series mostly up to 45.9 µM; also: nearly all actives have a fitted effect of over 65% in size; also: potency is read from the fitted curve at half-maximal effect
# [6] = molecular target: Retinaldehyde dehydrogenase 3 (Homo sapiens) (UniProt P47895); assay: qHTS for Inhibitors of the Aldehyde Dehydrogenase Family (ALDH1A3) Primary screen (AID 2061315); conditions: ALDH inhibition qHTS; series mostly up to 56 µM
# [7] = molecular target: Aldehyde dehydrogenase 1A1 (Homo sapiens) (UniProt P00352); assay: qHTS for Inhibitors of the Aldehyde Dehydrogenase Family (ALDH1A1) Confirmatory screens (AID 2061316); conditions: ALDH inhibition qHTS; series mostly up to 47.3 µM; also: nearly all actives have a fitted effect of over 65% in size; also: potency is read from the fitted curve at half-maximal effect
SMILES,Potency [1],Potency [2],Potency [3],"activity change, negative = inhibition [4]",Potency [5],Potency [6],Potency [7],Potency [4]
O=C1[C@@H]2[C@H]3CC[C@H](C3)[C@@H]2C(=O)N1CCCCN1CCN(c2ncccn2)CC1,inactive,inactive,inactive,-14.2% [at 0.022 µM],inactive,inactive,2.52 µM (active),–
CC(C)c1ccccc1-c1ncc(F)c(NC(C)(C)c2ccc(-c3cccnc3)cc2)n1,inactive,inactive,inactive,–,inactive,inactive,inactive,inactive
Cc1ccccc1C[C@H](C(=O)O)N1C(=O)c2ccc(C(=O)O)cc2C1=O,inactive,inactive,inactive,–,inactive,inactive,inactive,inactive
Cc1ccc(C[C@@H](NS(=O)(=O)c2ccc(C(=O)O)cc2)C(=O)O)cc1,inactive,inactive,inactive,–,inactive,inactive,inactive,inactive
Cc1nc2ccccn2c1P(=O)(c1ccccc1)c1ccccc1,inactive,inactive,inactive,–,inactive,inactive,inactive,inactive
N#Cc1ccc(-c2ccc(C3Nc4ccccc4C(=O)N3O)o2)cc1 (stereo unspecified),1.26 µM (active),3.18 µM (active),1.26 µM (active),–,3.18 µM (active),inactive,3.57 µM (active),5.04 µM (active)
CCCCNc1ccc(C(=O)OCCN(CC)CC)cc1,inactive,inactive,inactive,–,inactive,inactive,inactive,inactive
COc1ccc(-c2csc(N3CCC(C(N)=O)CC3)n2)cc1,inactive,inactive,inactive,–,inactive,inactive,inactive,inactive
CCOC(=O)c1cccc(-n2cnc(/C=C3\NC(=O)N(CC(=O)O)C3=O)c2)c1,inactive,inactive,inactive,–,inactive,inactive,inactive,inactive
COc1ccc(C2Nc3ccccc3C(=O)N2CCO)cc1COc1ccc(NC(C)=O)cc1 (stereo unspecified),2 µM (active),3.18 µM (active),inactive,–,14.2 µM (active),inactive,22.5 µM (active),10 µM (active)
c1cncc(-c2ccc(CNc3nc(C4CCCC4)nc4ccccc34)cc2)c1,inactive,inactive,inactive,–,inactive,inactive,inactive,11.3 µM (active)
COc1ccc(C2=Nn3c(nnc3-c3cccc(OC)c3OC)SC2)cc1,inactive,inactive,inactive,–,inactive,inactive,inactive,inactive
N[C@@H](CCC(=O)O)C(=O)Nc1ccc(Cl)cc1C(=O)c1ccc[nH]1,inactive,inactive,inactive,–,inactive,inactive,inactive,inactive
Cc1cccc2c(C(=O)O)cc(Cl)nc12,inactive,inactive,inactive,–,inactive,inactive,inactive,inactive
N#Cc1ccccc1OC1=NS(=O)(=O)c2ccccc21,inactive,inactive,inactive,–,inactive,inactive,inactive,inactive
Cc1cc(NC(=O)c2ccc([S+](=O)([O-])NCc3ccc(Cl)c(Cl)c3)cc2)no1,inactive,inactive,inactive,–,inactive,inactive,inactive,inactive
Cc1cccc(OC2=NS(=O)(=O)c3ccccc32)c1,inactive,inactive,inactive,–,inactive,inactive,inactive,inactive
CC(=O)SCC(CC(=O)c1ccc(C)cc1)C(=O)O (stereo unspecified),inactive,inactive,inactive,–,inactive,inactive,inactive,inactive
CC(C)(C)OC(=O)N1CCN(c2ccc(NCc3cnc(-c4ccc(C#N)cc4)o3)cc2)CC1,0.4 µM (active),0.252 µM (active),0.316 µM (active),–,inactive,inactive,inactive,inactive
COc1cc(F)cc(F)c1[S+](=O)([O-])N1CCN([S+](=O)([O-])c2ccc3c(c2)OCCO3)CC1,inactive,inactive,inactive,–,inactive,inactive,inactive,inactive
O=C(C1CCN(c2nc(-c3ccc(Br)cc3)cs2)CC1)N1CCOCC1,inactive,11.3 µM (active),inactive,–,inactive,inactive,inactive,inactive
COc1ccc(C[C@H](N)C(=O)N[C@H]2[C@@H](O)[C@H](n3cnc4c(N(C)C)ncnc43)O[C@@H]2CO)cc1,inactive,inactive,inactive,–,inactive,inactive,inactive,inactive
Cc1noc(C)c1-c1csc(N2CCC(C(N)=O)CC2)n1,inactive,inactive,inactive,–,inactive,inactive,inactive,inactive
